Legend:
ETS1 [1] = target: T1, ETS1 (UniProt P14921); assay: ETS1 binding intensity (PBM fluorescence), ETS1 alone (arbitrary fluorescence units); higher = stronger binding; details: ETS1 concentration 1 nM; RUNX1 concentration 0 nM
T1 sequence: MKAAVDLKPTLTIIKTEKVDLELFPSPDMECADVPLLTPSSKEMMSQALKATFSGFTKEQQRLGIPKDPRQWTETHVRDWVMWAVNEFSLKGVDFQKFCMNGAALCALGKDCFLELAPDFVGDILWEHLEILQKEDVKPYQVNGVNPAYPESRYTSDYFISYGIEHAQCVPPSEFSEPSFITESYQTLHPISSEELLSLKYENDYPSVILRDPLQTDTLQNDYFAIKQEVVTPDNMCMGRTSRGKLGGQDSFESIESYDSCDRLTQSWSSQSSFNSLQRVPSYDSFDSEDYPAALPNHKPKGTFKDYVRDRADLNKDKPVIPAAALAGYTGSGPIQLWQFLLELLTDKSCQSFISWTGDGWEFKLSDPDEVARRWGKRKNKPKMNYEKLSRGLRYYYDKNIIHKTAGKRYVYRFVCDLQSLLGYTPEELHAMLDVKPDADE

RUNX1 [2] = target: RUNX1 (UniProt Q01196); assay: RUNX1 binding intensity (PBM fluorescence), RUNX1 alone (arbitrary fluorescence units); higher = stronger binding; details: RUNX1 concentration 2 nM; ETS1 concentration 0 nM
Chain of RUNX1 (Q01196 whole entry): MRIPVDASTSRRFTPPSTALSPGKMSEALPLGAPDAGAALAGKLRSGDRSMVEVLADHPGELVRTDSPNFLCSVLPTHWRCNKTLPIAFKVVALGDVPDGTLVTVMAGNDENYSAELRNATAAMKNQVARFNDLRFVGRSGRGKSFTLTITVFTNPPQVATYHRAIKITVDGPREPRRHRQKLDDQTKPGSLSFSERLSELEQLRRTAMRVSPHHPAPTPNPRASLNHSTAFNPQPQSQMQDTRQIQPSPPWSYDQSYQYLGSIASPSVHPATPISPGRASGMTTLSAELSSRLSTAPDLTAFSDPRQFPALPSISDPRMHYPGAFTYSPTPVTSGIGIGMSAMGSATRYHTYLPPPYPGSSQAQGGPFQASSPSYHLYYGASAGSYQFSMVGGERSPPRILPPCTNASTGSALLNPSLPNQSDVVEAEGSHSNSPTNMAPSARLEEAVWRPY
Protocol: (§1)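 Cooperative gcPBM on 36-bp genomic probes with neighbouring ETS1 and RUNX1 sites. Recombinant human RUNX1 (2 nM) was incubated alone or with ETS1 (25 nM) and detected with anti-RUNX1 antibody plus Alexa488 secondary. Values are medians over 4 replicate spots; the RUNX1+ETS1 data were normalised to the RUNX1-only data. The probes sit in constant array flanks that are not printed.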

ETS1 [3] = target: T1, ETS1; assay: ETS1 binding intensity (PBM fluorescence) in presence of RUNX1, normalised to ETS1-only experiment (arbitrary fluorescence units); higher = stronger binding; details: ETS1 concentration 1 nM; RUNX1 concentration 25 nM
RUNX1 [4] = target: RUNX1 (UniProt Q01196); assay: RUNX1 binding intensity (PBM fluorescence) in presence of ETS1, normalised to RUNX1-only experiment (arbitrary fluorescence units); higher = stronger binding; details: RUNX1 concentration 2 nM; ETS1 concentration 25 nM
Protocol: as §1
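For RUNX1 binding intensity (PBM fluorescence) in presence of ETS1, normalised to RUNX1-only experiment in this document: Full-length recombinant human ETS1 or RUNX1 bound to double-stranded 36-bp genomic probes on microarrays, detected by protein-specific primary antibody and Alexa488 secondary, spot fluorescence as median of four replicate spots.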
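For RUNX1 binding intensity (PBM fluorescence), RUNX1 alone in this document: Full-length recombinant human RUNX1 bound to double-stranded 36-bp genomic probes on a high-density microarray, scored as Alexa488 fluorescence per spot via anti-RUNX1 antibody, median of four replicate spots.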

Sequence | ETS1 binding intensity (ETS1 [1]) | RUNX1 binding intensity (RUNX1 [2]) | ETS1 binding intensity (ETS1 [3]) | RUNX1 binding intensity (RUNX1 [4])
CAGGCACACATCCGGGAGCGGCCTGCGCCGCAAGGC | 608 | 773 | 661 | 1560
CTGTTTCCTGCCTTTGCTGTCTGTGACCGCATCAGT | 478 | 1310 | 1490 | 2840
ACCCGGATGTCGTTGGGCAGGAACTGCGGTGAGGGC | 2580 | 829 | 7980 | 1490
GAAAACTAAGCAGGATGTGGTCTCGGCTGGAGCCTG | 2730 | 657 | 5380 | 2020
CCTGCCTGACCGGAAGTGCCCGCAACCCCACCGACC | 20600 | 1180 | 32600 | 2870
GCTGCTTCCGGCCGCTGGTCGCAGGGCTGCGGGACT | 865 | 677 | 1000 | 1760
CGGCTGTTTTCCAGGATGTTGTGGTCATGGCGGTGT | 1590 | 2920 | 6320 | 4090
AGCACAAACCCAGGATGTGGTAAATGAAATGAAAAA | 1260 | 858 | 5210 | 1460
GGCCCCTGCTTCCGGGTGTGACGCGAACCGCGGGCA | 616 | 687 | 1050 | 1400
CTGCACTTCCGGTCAGGCGGTCGGGCTGCGGGGCCC | 5690 | 739 | 6710 | 2680
CTGAGCCGGGACCGGAAGCCGCACCGCCCCCCGCGC | 18400 | 828 | 21700 | 1770
CGGGTTGGGCAGGAAGCAGCATGACCGCAGTGGGTC | 1740 | 959 | 17000 | 3250
TCGGCGGATATGAAAAAAAGTCCGTGGTCACGTGCA | 475 | 730 | 582 | 877
GAGACACTCTGCTTCCTGCGGTGGAAGATTCAGTAT | 473 | 873 | 482 | 1080
CCCCTCCCTGCTTCCTGTGTGGTGAGGGGTGATCAG | 2040 | 782 | 2040 | 1870
CGGGGACCACTGTCAGGATGTGGTCACTGGAGTCAC | 907 | 707 | 8350 | 1420
CGAGATCCTGGCCACGGATGCGGTGGCCGCGCCTCT | 414 | 795 | 660 | 975
GCAGAGTTTACAACAGGATGTGGTTATTGGCGCTGC | 8870 | 777 | 46800 | 4380
CTTTGCAGGAAGCTGGGGTTCACCCACAGCCTTGTT | 749 | 729 | 857 | 878
AAAACAAGGACTTCCGCCTCCCTGCGGTCCCTCCCC | 2140 | 894 | 2730 | 1880
AACTTCCTCCGCGCGGGGCCACTGCTACCACAAAGG | 373 | 1070 | 588 | 2540

Sequence | ETS1 binding intensity (ETS1 [1]) | RUNX1 binding intensity (RUNX1 [2]) | ETS1 binding intensity (ETS1 [3]) | RUNX1 binding intensity (RUNX1 [4])
TTCGGATTCCCGGAAGAACCCGCAGCAGCTCCCAGG | 792 | 789 | 1020 | 1190
GCATCATCACTTCCTGTTGTGGGCAGTCGTTGCCTG | 3300 | 843 | 5100 | 2360
GCGGGGACCCGGATGTGTGTGGTGGCGGCGGCCGAA | 3040 | 700 | 3350 | 1220
GTTCTTCCACGTCCGCGTTACCCACAACGGCAGTGG | 564 | 1020 | 606 | 1090
GTTTCCACTTCCTGCTGTGCAGCAGTACCACCAAGA | 1000 | 992 | 1030 | 2800
ATTTAGGAGGAAGTTTCCAGTACCACAACCTCACAG | 430 | 868 | 709 | 788
GAAGCTACTCTGGTTTCCTGTGGTTTTCTGAGCACT | 597 | 1260 | 1320 | 2900
GTGAATGAGGGGGAAGGAAGTGGTTTGGAAAAATAC | 1890 | 949 | 2790 | 962
GCAGGCGGAGCTTGAGGAAACCGCAGATAAGTTTTT | 463 | 9080 | 2510 | 10200
TGACATTTCCGGCCCCACCTCGGCCCGCAGCGCCGC | 1180 | 955 | 1170 | 2320
ACCTTCTGTTCCCTTCCTCAGACCGCAGGCGAGATG | 367 | 1620 | 835 | 2230
CCTGCCGAGGAAGTCCCACGTCACTGCGGTTAGAGT | 356 | 1670 | 2090 | 3000
GGGTGCAGACGGGAAGTTGCGGCTGCCAGCGAAGCT | 1680 | 741 | 2530 | 1270
CCCACTTCCTGTCCCTGCATGCTGTGGGGCAGGCAG | 1500 | 784 | 1570 | 2420
CTGCCGCGACAGACAGGATGTGGCTTCTGCTCTGTC | 8750 | 610 | 16900 | 1960
CACCCATAGCACCCCGGAAACCACCTCCACCACCTG | 1890 | 1390 | 2240 | 2020
GACCAATGTAAACAAGGATGTGGGTTCTCCGGGCAC | 929 | 706 | 2030 | 928
AGAAGGAACTACACAGGAAACCCACTGCCTCGATGG | 2430 | 691 | 1640 | 865
CAAAGTGATGGGGGAAATGGTTGTGGTTTTGGGTGG | 553 | 1180 | 3760 | 1500
CCCCGGGAAGGGAAGTTTGTGGCGGAGGAGGTTCGT | 592 | 805 | 589 | 934
AGAAGGCGCCGGAAGTGGTCCCGCAGAGGCGGGGTG | 8990 | 725 | 14100 | 2500

Sequence | ETS1 binding intensity (ETS1 [1]) | RUNX1 binding intensity (RUNX1 [2]) | ETS1 binding intensity (ETS1 [3]) | RUNX1 binding intensity (RUNX1 [4])
GGAGGAAGTGACACCCACCCACTGCCCCCGCAAGGT | 962 | 797 | 987 | 963
TGAGCAAGTTCCTTCCTGTCTGTGGTCCAGGGTTTA | 757 | 747 | 881 | 1510
TGCTCAGAAGGGCATCCGGTTGCGGAGAAGGTACAC | 2130 | 653 | 2000 | 1370
CTGGAGAGGATGTGGCCCCAGTGTGGTTCTGTAACT | 610 | 837 | 776 | 1170
AGTCCTGCCCACTTCCTGCCGCAAGAGAAATCCACT | 1930 | 1250 | 3260 | 9180
TCCCCGGCAGCTTCCTCGCCCCGACCGCAGTGTTCC | 368 | 1780 | 798 | 1570
TTAGGCTCATGGGAAATGTGGTTTCTAAATCGCGGG | 494 | 912 | 639 | 988
GGAATTTCTTTTTCCGGTCCCGCAGGGTCAGCTGAG | 1240 | 735 | 1520 | 1750
CTGTCCGCTACATCCGGGACCTGCGGGACCGCCGAT | 1770 | 823 | 2430 | 2300
ATGTACATAGATACAGGATGTGGGTTTGTTACAAAG | 7940 | 746 | 24400 | 3400
CGCCTACTCTACTTCCGCGGTCGGCCGGGTAAGGAC | 603 | 2130 | 754 | 2900
GAGGGTTGCTGGGGGGAAGTGTGGTAAATCTTTTCC | 458 | 938 | 475 | 930
GGTGACACGGCCGGCTTCCTGCCGCAGAGCTCCTGG | 719 | 768 | 639 | 1040
CTGCCGGAAGCTGCCCCTCCACCATTTTGTGGCCCG | 1770 | 818 | 1850 | 1280
CAGCGGCCGTCGCGGGAAGTGCGGTCGCCGCGGCCA | 500 | 871 | 1120 | 966
GCGAGAGGGAGGAAGTGACTCACCAACCACAACAAA | 1480 | 970 | 5020 | 1220
GGATTAGAACTGCTTCCTCCTGTGGTTTACCAGAAA | 417 | 923 | 595 | 1840
ACCAGAAGCACTGCAGGATGTGGTATCAAGACGCCT | 2250 | 774 | 6680 | 1160
GAGCGGAAACCCGAGAGTCAGTTCAACCACAGCCAC | 592 | 889 | 980 | 1010
GCTGCCACTTCCCTTGCTTATTTCATGTGGTTTGGA | 552 | 1230 | 794 | 1980
TCTTTAAAACCCGGAAGTTCCTGTGGTTCATACGCT | 8500 | 978 | 16500 | 1940

Sequence | ETS1 binding intensity (ETS1 [1]) | RUNX1 binding intensity (RUNX1 [2]) | ETS1 binding intensity (ETS1 [3]) | RUNX1 binding intensity (RUNX1 [4])
GCTGTGCCGGCAGGATGTGGTCTTTGGTTTCTGTTT | 5560 | 850 | 12300 | 3250
GTCGTCCCGGAAACCGGGATGCGGTTATCAGAGCGA | 1860 | 1000 | 7110 | 3180
GAAGGCGGTTCCGGTTCGCGGCGGTTCCCGGGTTTT | 515 | 794 | 466 | 1820
CAAAGGTTAAATGCAGGATGTGGTTTCTGCAGACTC | 2750 | 922 | 25400 | 3990
CGTTCTCTCATTTCCTGTGTGCACCCACATGAACCA | 3340 | 1740 | 3230 | 2920
AGCCACGGACTTCCGCCTACAGGTCGCCGCAGGTCC | 701 | 756 | 882 | 1700
TCTCCCGGAACTGCTCCTTCACCATGATGACCGCTG | 590 | 966 | 542 | 1090
GATACAGTGCTCAGGAAACCACATGAAACCAGAGTA | 451 | 924 | 948 | 972
GTTGTCTTGCCCAAAGGAAGTGGTTACTAGACCAGA | 1770 | 793 | 4870 | 1490
CTACAAACGGCTTCCTCCTGCCTAACCACAACCTCA | 455 | 3280 | 1130 | 5340
CAGAACGGTCCCCGGAACACTGCGGTTCCCGCCTGG | 357 | 1040 | 895 | 889
AGGCCGCTTCCTCCCACATGAAACCGCAGGCTTCGG | 374 | 3590 | 1590 | 10900
CTGTTTCCGAGTAAAGTAGGGTGTGTGGGTCACATG | 456 | 872 | 395 | 929
CTGAGACCTCGGGCAGGATGTGGCTTCCCCAGAGTT | 4700 | 684 | 7460 | 1180
TGATGCACTTCCTGAGGGCCCGCATGTGGTAAACAC | 495 | 834 | 880 | 1480
GACTGCACTTCCTCTGCTTCGAGGTCGGTGGTTAGC | 535 | 874 | 653 | 1450
TAAGAGATTTCCTGTAAAGGTAACCACCAGCAAAGA | 522 | 721 | 714 | 1230
GTCTTTCACTCCACTTCCGCCCCCACAAAACATACA | 2850 | 6600 | 3620 | 6600

From the supplement of paper PMC10681739
